Screening data: PubChem BioAssay, several laboratories
This is a sample that favours compounds with a hit; in the whole collection about 3.4% have one here.
p47phox inh: p47phox/p22phox peptide binding inhibitors, primary screen, biochemical, uHTS, NADPH oxidase regulatory subunit; Neutrophil cytosol factor 1 (Homo sapiens), P14598; actives 0.53% (n = 220,000); inhibition, % at 24.7 µM; fluorescence polarization, 2 h;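 further: 0% = p47phox with labelled peptide and 100% = labelled peptide alone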
eIF4E 4G PPI: eIF4E–eIF4G protein interaction inhibitors, primary screen, biochemical, uHTS, TR-FRET, eIF4GI fragment. TR-FRET eIF4E-eIF4GI(517-606) binding, 2 h. actives 0.37% (n = 220,000). AID 782, 2007. inhibition, % at 21.7 µM;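 further: 0% = full FRET control wells and 100% = background wells lacking eIF4GI fragment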
Mcl-1 Bim block: inhibitors of Bim peptide binding to Mcl-1, primary screen, biochemical, bead-based flow cytometry, multiplex; Induced myeloid leukemia cell differentiation protein Mcl-1 (Homo sapiens), Q07820; Bim peptide-Mcl-1 binding; inhibition, % at 10 µM; actives 0.1% (n = 190,000); AID 1009, 2008; in the data active means inhibition above about 40%;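 further: 0% = no compound tracer wells and 100% = peptide blocker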
Mcl1-Noxa inh: Mcl-1/Noxa binding inhibitors, primary screen, biochemical, TR-FRET, 1536-well. Induced myeloid leukemia cell differentiation protein Mcl-1 (Homo sapiens), Q07820. TR-FRET Mcl-1/Noxa peptide binding, 2 h. inhibition, % at 21.7 µM. actives 1.5% (n = 220,000);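 active means compounds that cut the protein-peptide binding signal by more than 50% relative to plate controls in a single-dose test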;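 further: His-tagged Mcl-1 with rhodamine Noxa BH3 peptide and terbium anti-His antibody; 0% = Mcl-1 plus Noxa peptide wells and 100% = peptide-only wells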
14-3-3 Bad inh: inhibitors of 14-3-3 zeta/Bad binding, primary screen, biochemical, TR-FRET, bovine 14-3-3 zeta | 14-3-3 protein zeta/delta (Bos taurus), P63103 | inhibition, % at 21.7 µM | actives 0.71% (n = 220,000) | TR-FRET 14-3-3zeta/Dy647-pBad peptide displacement, 1 h | AID 781, 2007;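 active means inhibition above about 70%, limit read from the data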;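 further: 0% = full 14-3-3 plus peptide FRET controls and 100% = background without 14-3-3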
Mcl1 Bid PPI: Mcl-1/Bid binding inhibitors, primary screen, biochemical, TR-FRET, 1536-well; Induced myeloid leukemia cell differentiation protein Mcl-1 (Homo sapiens), Q07820; actives 0.97% (n = 220,000); inhibition, % at 21.7 µM; TR-FRET Mcl-1/Bid-Dy647 peptide binding; AID 1021, 2008;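 active means compounds that cut the binding signal by more than half at the single screening dose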;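 further: His-tagged Mcl-1 with europium anti-His antibody binding Bid BH3 peptide; 0% = Mcl-1 plus peptide wells and 100% = peptide-only wells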
* = called active by the depositor; / = no result given; ! = a repeat was not active; [ ] = another dose, or the depositor's remark.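 How the source made its calls, unless noted: active means inhibition above about 30% (limit read from the data); inactive means the rest.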

SMILES	p47phox inh	eIF4E 4G PPI	Mcl-1 Bim block	Mcl1-Noxa inh	14-3-3 Bad inh	Mcl1 Bid PPI
Cc1ccc(/C=C/C(=O)CCC(=O)O)cc1	4	2	-2	17	7	-33
CSc1ccc(/C=C/C(=O)NC(=O)c2ccccc2O)cc1	4	-1	0	11	-8	-30
O=C(NCCOc1ccccc1)C(=O)c1c[nH]c2ccccc12	-11	-1	/	9	1	7
Cc1ccc(/C=C/c2nc3ccccc3s2)s1	-40	1	-1	10	78*	-9
CC(C)c1cc(O)c(-c2ccccc2)c(=O)n1-c1ccc(Cl)cc1	-5	4	/	16	18	15
Cc1nc(NC(=O)c2ccccc2)sc1-c1csc(Nc2cccc(Cl)c2)n1	-24	23	0	98*	86*	94*
CCC(=O)N(CC)c1nc(-c2ccc(OC)cc2)cs1	-7	-1	-4	-3	68	54*
COc1cc(OC)cc(C(=O)Nc2c(C)nn(-c3ccccc3)c2C)c1	-5	-1	-3	10	0	-15
Cc1cc(/C=C2\C(=N)N3N=CSC3=NC2=O)c(C)n1Cc1ccccc1	-3	-5	/	29	-1	-22
CNc1sc(C(=O)c2ccc(F)cc2)c(N)c1-c1nc2ccccc2s1	-12	-4	-1	92*	10	-51
COc1cccc2c(=O)c(C/C=C(/C)Cl)c(C)[nH]c12	-2	1	0	11	5	92*
C[N+]1(CN2C(=O)C3C4C=CC(C4)C3C2=O)CCCCC1 (stereo not given)	-2	2	/	2	-8	-35
Cc1ccc(-n2c(C)nc3oc4ccccc4c(=O)c3c2=O)cc1	-56	12	0	65*	9	-8
CCOC(=O)C1CCCNC1=O (stereo not given)	0	3	/	-2	-2	-13
CN(C)c1ccc(NC(=O)c2ccc([N+](=O)[O-])cc2Cl)cc1	1	15	-4	74*	-15	-19
COc1ccc(-c2ccnc3nc(N4CCOCC4)nn23)cc1	-12	21	7	-13	-6	-12
CC(C)CCN(CCC(C)C)C/C(O)=C(\C#N)c1nc(-c2ccccc2)cs1	-29	6	0	13	-1	-29
COc1cc(/C=N/NC(=O)CN(Cc2ccco2)S(=O)(=O)c2ccccc2)ccc1O	-13	3	45*	24	-14	-23
COc1cccc(SCc2noc(C(=O)NC(C)C)c2C(=O)O)c1	0	0	4	21	2	21
COc1ccc(OC)c(Cc2nnc(CCC(=O)N3CCCCC3c3nccs3)o2)c1 (stereo not given)	-15	3	0	11	-8	-27
COc1cc(/C=C2\SC(=O)N(Cc3ccc(F)cc3)C2=O)cc([N+](=O)[O-])c1O	2	15	3	97*	18	22
COc1ccc(CCN2C(=O)CC(NC34CC5CC(CC(C5)C3)C4)C2=O)cc1OC (stereo not given)	4	-2	3	-7	-2	-3
Cc1ccccc1OCC(=O)Nc1ccc2c(c1)C(=O)c1ccccc1C2=O	1	8	-1	67*	10	8
CCc1ccccc1N(C(C)=O)c1nc(CN=C=S)cs1	2	-3	0	18	9	3
CN(C)c1ccc(NC(=O)c2cccc(C(=O)Nc3ccc(N(C)C)cc3)n2)cc1	-12	16	3	86*	-4	-12
CCOC(=O)c1sc2nc(NC(=O)COc3ccccc3)sc2c1C	-8	-1	-4	55*	0	-5
CCN1c2ccccc2N(C)C1(C)c1ccccc1 (stereo not given)	63*	43*[fluorescence artefact?]	2	85*	34	30
COc1ccc(CCNC(=O)CN2C(=O)NC(C)(c3ccc([N+](=O)[O-])cc3)C2=O)cc1 (stereo not given)	-3	-1	0	15	-10	-16
Cc1ccc(OCC(=O)NNc2c3ccccc3nc3ccccc23)cc1	30*	-7	1	51*	17	62*
O=C(CCc1nnc(CCCCc2ccccc2)o1)N1CCCCC1CCO (stereo not given)	-2	2	/	14	-2	-5
